Source: PubChem BioAssay (National Center for Advancing Translational Sciences (NCATS))
SMN2 splice up: enhancers of SMN2 splice variant expression | HEK293 SMN2-luciferase splicing reporter, luminescence, 30-36 h | Potency, µM (titrated, usually from 46.1 µM), inactives show at the top dose activity change, positive = activation, hits mostly activators | 210,000 tested, 2.8% active | AID 1458; also: % of control where 0% means no effect; nearly all actives have a fitted effect of over 55% in size
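HEK293 cells carry an SMN2 minigene-luciferase reporter in which exon 7 inclusion puts luciferase in frame. Cells were seeded at 2000 cells/well, attached for 10-12 hours, then exposed to compounds for 30-36 hours at 37C before ONE-Glo luminescence.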
NPC1 promoter act: activates the NPC1 promoter; Potency, µM (doses to about 9.22 µM), without a hit: at the highest dose activation, hits mostly activators; AID 485313; Huh7 NPC1 promoter luciferase reporter, 24 h; 320,000 tested, 2.4% active; also: % of control where 0% means no effect; nearly all actives have a fitted effect of over 60% in size
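Huh7 cells stably carrying NPC1 promoter–luciferase, plated in Opti-MEM with 10% FBS for 2 h, were exposed to compound in DMSO for 24 h at 37 °C; luciferase reagent was added for 10 min and luminescence read.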
ELG1 genotoxic: induces genotoxicity in HEK293T cells with luciferase-tagged ELG1 | HEK293T ELG1-luciferase reporter, luminescence, 16 h | Potency, µM (titrated, usually from 46 µM), inactives show at the highest dose activity change, positive = activation, actives largely listed as activators | AID 504466 | 330,000 tested, 1.3% active; also: % of control where 0% means no effect; nearly all actives have a fitted effect of over 60% in size
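Reporter readout depends on ELG1 protein level, which increases with genetic stress. After 16 hr compound exposure at 37 °C, luciferase activity was quantified using ONE-Glo.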
ELG1 repair inh: inhibitors of ELG1-dependent DNA repair in HEK293T cells; 330,000 tested, 2.3% active; AID 504467; HEK293T ELG1-luciferase reporter, luminescence, 16 h; DNA damage induced by 5-fluorouridine; Potency, µM (top dose mostly 46.1 µM), for inactives: at the top dose activity change, negative = inhibition, usual class: inhibitors; also: % is scaled to controls: 0 for no effect and ±100 for the full control effect; nearly all actives have a fitted effect of over 55% in size
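In this reporter screen, reduction of luminescence relative to DMSO vehicle indicated activity. Compounds and 5-fluorouridine were added together to 2,000 cells per well, incubated for 16 hr at 37 °C, then developed with ONE-Glo.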
FLuc counter: counter-screen for miR-21 project: firefly luciferase inhibitors or activators; P08659; purified FLuc, Km substrates, luminescence inhibition; Potency, µM (top dose mostly 57.5 µM), inactives show at the highest dose activity change, negative = inhibition, actives largely listed as inhibitors; 360,000 tested, 6.9% active;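 also: plate controls were vehicle for no effect and reference inhibitor for full effect; nearly all actives have a fitted effect of over 55% in size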
Target sequence (P08659 whole entry, looked up): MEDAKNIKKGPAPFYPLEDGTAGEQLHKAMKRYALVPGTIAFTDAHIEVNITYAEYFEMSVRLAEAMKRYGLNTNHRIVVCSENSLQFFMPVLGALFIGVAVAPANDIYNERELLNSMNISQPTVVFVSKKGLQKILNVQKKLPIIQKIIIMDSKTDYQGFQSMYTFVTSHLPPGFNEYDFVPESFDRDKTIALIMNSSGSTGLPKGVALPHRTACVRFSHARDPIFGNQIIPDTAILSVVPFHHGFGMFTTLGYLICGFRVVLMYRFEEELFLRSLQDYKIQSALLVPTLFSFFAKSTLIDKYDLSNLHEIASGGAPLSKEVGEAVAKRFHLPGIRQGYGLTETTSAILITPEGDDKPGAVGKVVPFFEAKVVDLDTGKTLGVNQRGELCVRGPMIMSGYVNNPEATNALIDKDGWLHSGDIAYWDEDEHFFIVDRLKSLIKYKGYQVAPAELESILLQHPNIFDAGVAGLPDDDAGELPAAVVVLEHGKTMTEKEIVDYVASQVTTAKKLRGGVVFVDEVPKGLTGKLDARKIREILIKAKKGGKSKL
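Biochemical qHTS of compounds, final roughly 60 µM downward over six points, against 10 nM purified firefly luciferase using Km concentrations of substrates (10 uM D-luciferin, 10 uM ATP) in Tris acetate pH 7.5 buffer; luminescence output.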
Rab9 promoter act: activates the Rab9 promoter; Huh7 Rab9 promoter-luciferase reporter, luminescence, 24 h; Potency, µM (top dose mostly 9.22 µM), for inactives: top-dose activation, negative = inhibition, most hits filed as activators; AID 485297; 320,000 tested, 2.8% active; also: % of control where 0% means no effect; nearly all actives have a fitted effect of over 60% in size
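Cell-based reporter: Huh7 stable for Rab9 promoter-driven luciferase, plated in reduced-serum medium with 10% FBS at 1500 cells/well, compound-treated 24 h at 37 °C, luminescence read after 10 min reagent.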
* hit, by the source's call; ? = inconclusive; . = not tested or not shown; [ ] = remark or other dose. Rows were chosen to be rich in hits. Some 9.2% of all compounds tested hit in one or more screens of this group. Calls follow the shape of the dose curve; as a rule, active = well fitted curve in the direction sought with a large enough effect; inconclusive = small, poorly fitted or top-dose-only effect, or another doubt; inactive = no such curve, though single readings can be large; an effect the other way counts as inactive or inconclusive. Potency is read from the fitted curve at half-maximal effect.

SMILES | SMN2 splice up | NPC1 promoter act | ELG1 genotoxic | ELG1 repair inh | FLuc counter | Rab9 promoter act
COc1ccc(C(=O)Nc2ccccc2C(=O)NCc2cccnc2)cc1OC | . | -4.3% | -11.2% | ? | -0.3% | 2.9%
Cn1c(-c2ccccc2)cc(=O)c2ccccc21 | 7.5% | 1.3% | 1.7% | 7.2% | -18.5% | -0.3%
Cc1cccc(C)c1-n1ncc(C(=O)NCCCN2CCC(C)CC2)c1C1CCN(C(=O)OC(C)(C)C)CC1 | . | . | . | . | -1.9% | .
Cc1cccc(C)c1NC(=S)N(Cc1ccccc1)Cc1cccs1 | -1.2% | -7.7% | -3.5% | ? | -8.7% | -13.4%
Cc1ccc(-n2ncc3c(N4CCCCC4)ncnc32)cc1Cl | . | . | . | . | 0.135µM* | .
Cc1ccc(-c2cc(C(=O)N3CCCC(C(F)(F)F)C3)c3ccccc3n2)o1 (stereo unspecified) | . | 3.5% | -2.0% | 11.0% | 12µM* | 8.7%
Cc1nc2sc3c(c2c(=O)o1)CCCC3 | -7.8% | -1.1% | 2.9% | 2.3% | -0.4% | -1.0%
O=C(NCCc1ccccc1)c1ccc2c(c1)OCO2 | . | ? | ? | ? | 0.536µM* | ?
CC(=O)c1oc2ccccc2c1NC(=O)CN1CCCCC1 | -33.4% | -7.7% | 4.3% | -9.1% | ? | -3.3%
Nn1c(SCC(=O)NC(=O)Nc2ccc3c(c2)OCCO3)nnc1C1CC1 | ? | 21.5% | 13.6% | ? | 19µM* | ?
N#C/C(=C\c1c(Cl)cccc1Cl)c1nc2ccccc2[nH]1 | . | 3.7% | -3.6% | 0.0% | ? | -1.7%
COc1ccc([C@H]2CC(=O)C=C(c3ccc(Cl)c(C(F)(F)F)c3)C2)cc1 | . | 8.0% | 1.8% | 5.6% | 3.1% | -2.2%
COc1cccc(C(=O)Nc2ccccc2-c2nnc(-c3cccc(OC)c3)o2)c1 | 2.9% | . | . | . | 2.69µM* | .
COc1ccc2[nH]c(=O)c(CN(Cc3cccs3)C(=S)NCC3CCCO3)cc2c1 (stereo unspecified) | . | 0.0% | -10.0% | 23.1µM* | 0.0% | -5.1%
C=CCNC(=O)/C(C#N)=C/c1ccc(SC)cc1 | 0.4% | -0.3% | 11.3% | -18.2% | 12µM* | 2.5%
O=C(O)c1cccnc1Nc1ccc(Cl)cc1 | 10µM* | 21.6% | -0.4% | ? | 16.9µM* | ?
C/C(=N\Nc1ccc(C(=O)O)cc1)c1ccc(-n2ccnc2)cc1 | 20µM* | 2.51µM* | ? | ? | 12µM* | 3.98µM*
Cc1cccc(NC(=O)C2CCN(S(=O)(=O)c3cccc4nsnc34)CC2)c1C | -0.2% | . | . | . | -7.3% | .
COc1ccc(-n2nnc3c(SCC(=O)Nc4ccc5c(c4)OCCO5)ncnc32)cc1 | 20.9% | 3.6% | 9.0% | 1.8% | 7.57µM* | 1.4%
Cc1cccc(NC(=O)c2nc[nH]c2C(=O)N2CCC(C)CC2)c1 | . | -5.8% | 1.3% | -4.4% | -6.9% | 2.1%
Cc1cc(C)cc(NC(=O)N2CCN(C(=O)c3nsc4ccccc34)CC2)c1 | . | . | . | . | -0.9% | .
O=C(Nc1ccncc1)C1CCN(S(=O)(=O)c2ccccc2C(F)(F)F)CC1 | . | -1.7% | -10.6% | ? | -1.2% | 1.5%
COc1ccccc1Nc1ncnc2c1cnn2-c1cccc(C)c1 | 12.1% | 29.9% | 1.5% | ? | 13.5µM* | 8.8%
CCCc1cc(=O)[nH]c(Nc2cc(C)ccc2OC)n1 | 5.1% | . | . | . | -1.1% | .
O=C(Nc1ccc(CN2CCCCC2)cc1)Nc1ccccc1Cl | ? | 22.3% | 16.5% | ? | 16.9µM* | 28.0%
CCC(C)(O)c1[nH]c2ccc(C(F)(F)F)cc2c1C (stereo unspecified) | . | -2.9% | 0.2% | 4.7% | -14.6% | 0.2%
OCCNc1cc(-n2nc(-c3ccccc3)cc2-c2ccccc2)ncn1 | -11.9% | 0.5% | -1.1% | 16.4µM* | -17.5% | 1.2%
